Inconclusive results are not listed. Entries that show only a call come without a potency. The source made the active and inactive calls. Calls come from the whole dose curve; as a rule, active = well fitted cell-killing curve with a large enough effect in the repeat runs; inconclusive = weak or mixed curves, or effect the other way; inactive = flat fitted curve, though single readings scatter.
What was measured:
[1] = cAMP Responsive Elements (CRE) small molecule antagonists, cell-based qHTS assay: qHTS cell viability counter screen (AID 2060913); note: nearly all actives have a fitted effect of over 40% in size
How it was run: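 Cytotoxicity read in the same wells as the CRE-bla HEK293T antagonist assay: after 3 h compound with 0.25 uM NKH477 final and 2 h beta-lactamase substrate, CellTiter-Glo luminescence measured.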

[2] = cAMP Responsive Elements (CRE) small molecule agonists, cell-based qHTS assay: qHTS cell viability counter screen (AID 2060914);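 note: viability read after 3 h of compound exposure; nearly all actives have a fitted effect of over 50% in size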
How it was run: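 CRE-bla HEK293T cells in 10% dialyzed FBS medium were exposed to compounds for 3 h at 37C after 18 h plating. CellTiter-Glo was then added in the same wells, and luminescence was read after 30 min at room temperature.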

SMILES | Potency [1] | Potency [2]
C=C[Si](OC(C)=O)(OC(C)=O)OC(C)=O | inactive | inactive
CCC(=O)O[C@]1(C(=O)CCl)[C@@H](C)C[C@H]2[C@@H]3CCC4=CC(=O)C=C[C@]4(C)[C@@]3(F)[C@@H](O)C[C@@]21C | inactive | inactive
CCCC(=O)OCc1ccccc1 | inactive | inactive
Nc1ccc2c(O)cc(S(=O)(=O)O)cc2c1 | inactive | inactive
CC(C)(c1ccc(Oc2ccc(N)cc2)cc1)c1ccc(Oc2ccc(N)cc2)cc1 | inactive | inactive
OC1CCCC1 | inactive | inactive
CCOC(=O)c1ncn2c1CN(C)C(=O)c1cc(F)ccc1-2 | inactive | inactive
CCCCCCCCN | inactive | inactive
BrC(Br)C(Br)Br | inactive | inactive
O=C1CCCN1C1CCCCC1 | inactive | inactive
CCCCOC(=O)c1ccccc1 | inactive | inactive
OCCCCCCCl | inactive | inactive
N[C@@H]1CONC1=O | inactive | inactive
OC[C@H](Cc1cccc(O)c1)[C@H](CO)Cc1cccc(O)c1 | inactive | inactive
CCCCCCCC/C=C\CCCCCCCC(=O)OCCOC(=O)CCCCCCC/C=C\CCCCCCCC | inactive | inactive
CCN(Cc1ccncc1)C(=O)C(CO)c1ccccc1 (configuration not stated) | inactive | inactive
O=C1CCC(=O)N1 | inactive | inactive
Cc1ccc(Nc2ccc(O)c3c2C(=O)c2ccccc2C3=O)cc1 | inactive | inactive
Cc1cccc(NC(=S)N(C)C)c1 | inactive | inactive
CCOC(=O)OC(C)OC1=C(C(=O)Nc2ccccn2)N(C)S(=O)(=O)c2ccccc21 (configuration not stated) | inactive | inactive
COCCCN | inactive | inactive
CC(=O)/C=C/C1C(C)=CCC(C)C1(C)C (configuration not stated) | inactive | inactive
COC(=O)c1cc(Cl)c(NC(C)=O)cc1OC | inactive | inactive

SMILES | Potency [1] | Potency [2]
Cc1ncc([N+](=O)[O-])n1CCO | inactive | inactive
CC(=O)c1ccc2c(c1)CCCC2 | inactive | inactive
CC(C)C(=O)OCCOc1ccccc1 | inactive | inactive
CN=C(NC#N)NCCSCc1nc[nH]c1C | inactive | inactive
CCOC(=O)C1=C(C)NC(C)=C(C(=O)OC)C1c1cccc(Cl)c1Cl (configuration not stated) | inactive | inactive
CC(C)(C)C(O)/C=C/c1ccc2c(c1)OCO2 (configuration not stated) | inactive | inactive
CCCO | inactive | inactive
O=C1NC2NC(=O)NC2N1 (configuration not stated) | inactive | inactive
CCCCCCOC(=O)c1ccccc1O | inactive | inactive
Cc1cn([C@H]2C=C[C@@H](CO)O2)c(=O)[nH]c1=O | inactive | inactive
CCCCC1C(=O)N(c2ccccc2)N(c2ccc(O)cc2)C1=O (configuration not stated) | inactive | inactive
O=P(O)(O)C(O)(Cc1cccnc1)P(=O)(O)O | inactive | inactive
Cc1ccc2c(c1)c1c3n2CCNC3CCC1 (configuration not stated) | inactive | inactive
O=C(O)Cn1cnnn1 | inactive | inactive
O=C(O)c1ccc([N+](=O)[O-])cc1 | inactive | inactive
COC(=O)C1=C(C)NC(C)=C(C(=O)OCC(C)C)C1c1ccccc1[N+](=O)[O-] (configuration not stated) | inactive | inactive
C=C(C)C(=O)OCCO | inactive | inactive
CC(C)NNC(=O)c1ccncc1 | inactive | inactive
Cc1ccc(C)cc1 | inactive | inactive
Cc1nc2ccccc2c(=O)o1 | inactive | inactive
O=S(=O)(O)c1cc(I)c(O)c2ncccc12 | inactive | inactive
CC(C(=O)O)c1ccc(C(=O)c2cccs2)cc1 (configuration not stated) | inactive | inactive
NS(=O)(=O)c1cc(C(=O)NN2C[C@H]3[C@H]4CCC(C4)[C@H]3C2)ccc1Cl | inactive | inactive

SMILES | Potency [1] | Potency [2]
O=C1OC(=O)C2CC=CCC12 (configuration not stated) | inactive | inactive
O=C(O)CNC(=O)c1ccc([N+](=O)[O-])cc1 | inactive | inactive
CCNc1cc(O)ccc1C | inactive | inactive
O=C(O)CCCl | inactive | inactive
CCOC(=O)[C@@](C)(N)Cc1ccc(O)c(O)c1 | inactive | inactive
CCCCCCCCN(C)CCCCCCCC | inactive | inactive
CNc1ncnc2nc[nH]c12 | inactive | inactive
NCCCCCCNCCCCCCN | inactive | inactive
COC(OC)OC | inactive | inactive
CCN(CC)C(=O)c1ccc(O)c(OC)c1 | inactive | inactive
C[Si](NC1CCCCC1)(NC1CCCCC1)NC1CCCCC1 | inactive | inactive
O=c1cc(CO)occ1O | inactive | inactive
CC(C)(C)NC(=O)[C@@H]1CN(Cc2cccnc2)CCN1C[C@@H](O)C[C@@H](Cc1ccccc1)C(=O)N[C@H]1c2ccccc2C[C@H]1O | inactive | inactive
CC(=O)Nc1ccccc1C | inactive | inactive
COc1c(C)c2c(c(O)c1C/C=C(\C)CCC(=O)OCCN1CCOCC1)C(=O)OC2 | inactive | inactive
OCCCC1CCCCC1 | inactive | inactive
CN1CCC(OC(c2ccccc2)c2ccccc2)CC1 | inactive | inactive
NC(=O)N[C@@H](CCC(=O)O)C(=O)O | inactive | inactive
O=C(OOC(=O)c1ccccc1)c1ccccc1 | inactive | inactive
C=C[C@@]1(C)CC(=O)[C@]2(O)[C@@]3(C)[C@@H](O)CCC(C)(C)[C@@H]3[C@H](O)[C@H](OC(C)=O)[C@@]2(C)O1 | inactive | inactive
CC1=CC(=O)/C(=C(/C)O)C(=O)O1 | inactive | inactive
ON=C1CCCC1 | inactive | inactive
O=C(OCc1ccccc1)c1ccccc1 | inactive | inactive

SMILES | Potency [1] | Potency [2]
CN(C)c1ccc(Cc2ccc(N(C)C)cc2)cc1 | inactive | inactive
CCN(Cc1cccnc1)C(=O)c1cccc(Cl)c1[C@]1(C)C(=O)N(Cc2ccc(OC)cc2OC)c2ccc(Cl)cc21 | inactive | inactive
O=NO | inactive | inactive
CN1C(C(=O)Nc2ccccn2)=C(O)c2ccccc2S1(=O)=O | inactive | inactive
O=C(O)C(=O)Nc1cccc(-c2nn[nH]n2)c1 | inactive | inactive
C=CC(OCC)OCC | inactive | inactive
C(=C/c1ccccc1)/c1ccccc1 | inactive | inactive
O=c1[nH]c(=O)c2ccccc2o1 | inactive | inactive
O=C(Cl)c1ccccc1[N+](=O)[O-] | inactive | inactive
NC(=O)C(=O)N/N=C/c1ccc([N+](=O)[O-])o1 | inactive | inactive
CCCCCCCCCCCCCC | inactive | inactive
C=CC1CC2C=CC1C2 (configuration not stated) | inactive | inactive
CC[N+](CC)(CC(=O)Nc1c(C)cccc1C)Cc1ccccc1 (tested in a mixture with another compound) | inactive | inactive
CCOC(=O)N1CCC(n2c(=O)[nH]c3cc(Cl)ccc32)CC1 | inactive | inactive
Cc1cccc(C)c1NC(=O)CN1CCN(CCCC(c2ccc(F)cc2)c2ccc(F)cc2)CC1 | inactive | inactive
CCCCCc1cccc(=O)o1 | inactive | inactive
C[C@]12C=CC(=O)C=C1CC[C@@H]1[C@@H]2[C@@H](O)C[C@@]2(C)[C@H]1CC[C@]2(O)C(=O)CO | inactive | inactive
CC(C)(O)C(=O)c1ccc(OCCO)cc1 | inactive | inactive
C[C@]12CCC(=O)C=C1CC[C@@H]1[C@@H]2[C@@H](O)C[C@@]2(C)[C@H]1CC[C@]2(O)C(=O)COC(=O)CCC(=O)O | inactive | inactive
Cc1onc(-c2c(Cl)cccc2Cl)c1C(=O)N[C@@H]1C(=O)N2[C@@H]1SC(C)(C)[C@@H]2C(=O)O | inactive | inactive
CCC(O)C(C)(C)C (configuration not stated) | inactive | inactive
CN1C(=O)CC(c2ccccc2)C1=O (configuration not stated) | inactive | inactive
O=c1n(CCO)c(=O)n(CCO)c(=O)n1CCO | inactive | inactive

SMILES | Potency [1] | Potency [2]
COc1ccc(NC(C)=O)cc1 | inactive | inactive
CC(O)COC(C)(C)C (configuration not stated) | inactive | inactive
CCCCCCOc1ccccc1C(N)=O | inactive | inactive
C[C@@H]1C[C@H]2[C@@H]3CCC4=CC(=O)C=C[C@]4(C)[C@@]3(Cl)[C@@H](O)C[C@]2(C)[C@@]1(OC(=O)c1ccco1)C(=O)CCl | inactive | inactive
CC/C=C\C/C=C\C/C=C\CCCCCCCC(=O)OC | inactive | inactive
Cc1ccc2c(Br)cc(Br)c(O)c2n1 | inactive | inactive
CCCCCCCCCCC[C@@H](C[C@@H]1OC(=O)[C@H]1CCCCCC)OC(=O)[C@H](CC(C)C)NC=O | inactive | inactive
CCNC(=O)C(C)OC(=O)Nc1ccccc1 (configuration not stated) | inactive | inactive
O=C(O)CCCCC(=O)O | inactive | inactive
CC(C)C(=O)c1ccccc1 | inactive | inactive
NC(=S)NC(N)=S | inactive | inactive
CC#C[C@]1(O)CC[C@H]2[C@@H]3CCC4=CC(=O)CCC4=C3[C@@H](c3ccc(N(C)C)cc3)C[C@@]21C | inactive | inactive
CCCCCCCCCCOC(=O)c1ccccc1C(=O)OCCCCCCCC | inactive | inactive
C=C(C)C(=O)OCCOP(=O)(O)OCCOC(=O)C(=C)C | inactive | inactive
O=C1c2c(O)ccc(O)c2C(=O)c2c(NCCNCCO)ccc(NCCNCCO)c21 | inactive | inactive
CC(=O)C(C)O (configuration not stated) | inactive | inactive
CC(C)CC(=O)CC(C)C | inactive | inactive
OC[C@H]1O[C@@H]2O[C@H]3[C@H](O)[C@@H](O)[C@@H](O[C@H]4[C@H](O)[C@@H](O)[C@@H](O[C@H]5[C@H](O)[C@@H](O)[C@@H](O[C@H]6[C@H](O)[C@@H](O)[C@@H](O[C@H]7[C@H](O)[C@@H](O)[C@@H](O[C@H]1[C@H](O)[C@H]2O)O[C@@H]7CO)O[C@@H]6CO)O[C@@H]5CO)O[C@@H]4CO)O[C@@H]3CO | inactive | inactive
CCCCc1nc(Cl)c(CO)n1Cc1ccc(-c2ccccc2-c2nn[nH]n2)cc1 | inactive | inactive

Reference: PubChem BioAssay (Tox21)
